Consider 16 compounds from PubChem BioAssay (NCI).

What all share (experiment): NCI-60 one-dose screen, 48 h (100 = growth as untreated, 0 = no growth, -100 = all killed)
Holding throughout (details): 10 µM unless noted

Experiment [1] deals with T-47D breast.
Experiment [2] concerns BT-549 breast.
In experiment [3] the test system is MDA-MB-435 melanoma.
Experiment [4] deals with SW-620 colon.
In experiment [5] the test system is MCF7 breast.
Experiment [6] relates to HCT-116 colon.
Experiment [7] relates to KM12 colon.
Experiment [8] relates to HCC-2998 colon.

Molecules are shown by their SMILES. About 83,000 compounds went through this panel and 20% of them were active in at least one assay; those are over-represented in the sample as a whole.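 For each line, cells grew in 96-well plates with the test compound present at a single concentration for 48 hours.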 A number with no mark means an inactive call. Activity calls are given as the source filed them. How the source made its calls: active means growth percent below 10; inactive means the rest.

For the compound `CC(C)(C)c1nc(-c2ccc(O)c(O)c2)cs1`, the growth in experiment [1] is 61.6%; in experiment [2], 63.3%; in experiment [3], 36.6%; in experiment [4], 28.6%; in experiment [5], 83%; in experiment [6], 48.8%. For the same compound, the growth in experiment [7] is 76.7%.

Consider `Cc1cc2nc3c4cc(N)ccc4n(CCN(C)C)c3nc2cc1C`, for which the growth in experiment [1] was 16.1%; in experiment [2], 45%; in experiment [3], 14.6%; in experiment [4], 7.31% (active); in experiment [5], -19.6% (active); in experiment [8], 17%. The growth in experiment [7] is 17.4%.

In the case of `Cc1ccc(-c2nn(Cc3cn(-c4cc(C)nc5ccccc45)nn3)c3ncnc(N)c23)cc1`, the growth in experiment [1] is 19.6%; in experiment [2], 64.4%; in experiment [3] it was 50.2%; in experiment [4], 82.4%; in experiment [5], 34.6%; in experiment [6], 53.8%. Also, in experiment [7], the growth was 74.4%.

Regarding `CC(=O)N1N=C(c2ccc(C)cc2)CC1c1ccc(Oc2ccc(Br)cc2)cc1` (stereo not given), the growth is 60.6% in experiment [1]; 89.3% in experiment [2]; 97.6% in experiment [3]; 86.7% in experiment [4]; 81.8% in experiment [5]; 87.3% in experiment [6]. Also, in experiment [7], the growth was 85.5%.

In the case of `O=[N+]([O-])c1cc(S(=O)(=O)c2ccc(F)c([N+](=O)[O-])c2)ccc1F`, the growth in experiment [1] was 95.8%; in experiment [2], 107%; in experiment [3], 103%; in experiment [4], 48%; in experiment [5], 58.5%; in experiment [8] it was 112%. Moreover, in experiment [7], the growth was 80.2%.

With `C/C(Cc1ccc(Cl)cc1)=C(/c1ccc(Cl)cc1)c1ccc(OCCN2CCCC2)cc1`, the growth in experiment [1] was 66.3%; in experiment [2] it was 99.2%; in experiment [3], 82%; in experiment [4], 58.6%; in experiment [5], 31%; in experiment [8], 68.7%. In addition, in experiment [7], the growth is 53.8%.

As for `Cc1nn2c(-c3nc4cc(Cl)c(Cl)cc4[nH]3)c(-c3ccc(F)cc3)nc2s1`, the growth in experiment [1] was -0.149% (active); in experiment [2], 44.2%; in experiment [3], 26.6%; in experiment [4] it was 39.5%; in experiment [5], 40.1%; in experiment [8], 75.8%. Also, the growth in experiment [7] was 39.3%.

Take `C=C(C)[C@@H]1CC[C@]2(CN)CC[C@]3(C)[C@H](CC[C@@H]4[C@@]5(C)CCC(=O)NC(C)(C)[C@@H]5CC[C@]43C)[C@@H]12`: the growth in experiment [1] is 53.9%; in experiment [2], 80.8%; in experiment [3], 92.7%; in experiment [4], 75.9%; in experiment [5], 41.5%; in experiment [8] it was 97.7%. Moreover, the growth in experiment [7] is 81%.

For the compound `CCN(CC)CCCCCCNc1ccnc2cc(Cl)ccc12`, the growth was 91% in experiment [1]; 86.3% in experiment [2]; 88.5% in experiment [3]; 83.3% in experiment [4]; 82.7% in experiment [5]; 59.1% in experiment [6]. Besides, the growth in experiment [7] is 84.9%.

Regarding `CCC1C(=O)COC1=O` (stereo not given), the growth in experiment [1] is 71.6%; in experiment [2], 95.9%; in experiment [3], 103%; in experiment [4], 98%; in experiment [6], 85.8%; in experiment [8], 107%.

As for `COC(=O)[C@]12CC[C@@H](C)[C@H](C)[C@@H]1C1=CC(=O)[C@@H]3[C@@]4(C)C[C@@H](OC(C)=O)[C@H](OC(C)=O)[C@@](C)(COC(C)=O)[C@@H]4C(=O)C[C@@]3(C)[C@]1(C)CC2`, the growth in experiment [1] is 45.1%; in experiment [2] it was 17.8%; in experiment [3] it was 57.8%; in experiment [4], 50.2%; in experiment [6], 22.6%; in experiment [8], 68.7%. The growth in experiment [7] is 44.7%.

Take `COC(=O)C(N)CSC(c1ccccc1)(c1ccccc1)c1ccccc1` (stereo not given): the growth was 23.9% in experiment [1]; 54.6% in experiment [2]; -58.7% (active) in experiment [3]; 21.1% in experiment [4]; 13.1% in experiment [5]; 12.9% in experiment [8]. The growth in experiment [7] was 17.6%.

Take `COC(=O)[C@]12CC[C@@H](C(=O)/C=C/c3cccnc3)[C@@H]1[C@H]1CC[C@@H]3[C@@]4(C)C/C(=C/c5cccnc5)C(=O)C(C)(C)[C@@H]4CC[C@@]3(C)[C@]1(C)CC2`: the growth is -43.6% (active) in experiment [1]; -92.1% (active) in experiment [2]; -69.7% (active) in experiment [3]; -67.3% (active) in experiment [4]; -87.4% (active) in experiment [6]; -55.5% (active) in experiment [8]. Also, the growth in experiment [7] is -75% (active).

For the compound `Cc1csc(Nc2nc(-c3cccc(Br)c3)nc(C(Cl)(Cl)Cl)n2)n1`, the growth is 13.9% in experiment [1]; 85.4% in experiment [2]; 65.3% in experiment [3]; 52.6% in experiment [4]; 47.7% in experiment [6]; 16.1% in experiment [8]. For the same compound, the growth in experiment [7] was 27.7%.

`Cc1ccc2c(c1)c1nc3cc(C)c(C)cc3nc1n2CCN(C)C`: the growth in experiment [1] was 23.2%; in experiment [2], 50.2%; in experiment [3], 16.1%; in experiment [4], 12.5%; in experiment [6], 8.95% (active); in experiment [7], 21.7%.

Consider `COC(=O)c1cc(=O)nc(N/N=C/c2ccc(C)cc2)s1`, for which the growth is 105% in experiment [1]; 99.6% in experiment [2]; 115% in experiment [3]; 106% in experiment [4]; 89.9% in experiment [5]; 106% in experiment [8]. Further, the growth in experiment [7] is 110%.
